# Results reported in the OligoGym collection.
# Target: GATA4
# Test: pooled miR-30 sensor sort-seq; sequence = guide strand
# Details: shRNA
# Further: reference of the scale not given here.
row,Sequence,sensor-assay potency score (higher = more potent)
1,TTCTGTTGTGTTGTGTTTGTTT,-0.142
2,TTGTTCTGGAGTCATTACCAGG,-1.25
3,TGACGGGAGACGCATAGCCTTG,-1.75
4,TCAAACATATCGAGATTGGGGT,0.14
5,TTCGTGTTGCAGAATCTCTGGC,0.947
6,TAAAACAGAATCTTGGTTCAAA,0.268
7,TTGATGGGACGCATCTCCTCGC,-0.611
8,TTGCTGGAAGCACCGCTGGCGG,-1.56
9,TCGACTTCAAGTTTCTTCCCAG,0.0228
10,TGACACACTCTCTGCCTTCTGA,-0.406

# Target: GCKR
# Test: as above
# Details: shRNA
row,Sequence,sensor-assay potency score (higher = more potent)
1,TTTGTCTAGATCCTGGGTCAGT,-0.835
2,TAGCTCACGCTGGAACTTCTGG,-0.719
3,TAGCAGTCGAACAATGTTCTCA,-0.15
4,ATCTGCTTTGTCTAGATCCTGG,-0.482
5,TTTGGTGCTTAGCTCACGCTGG,-0.0787
6,TTCCTTCTCATGTGCAACCTGG,-0.464
7,TATCATCTGACAGTGGCTGGGG,0.728
8,TTCTTCTCCAGACTGGTGCTGA,-0.0469
9,TTCTGGTTAAACATGTCACTGT,0.368
10,TAGGTCGAGAGCAAGAACTCTC,-0.283
11,TTCGCTGTAGAGTCTCTGGTAT,0.0176
12,TGTCGGAATGTTGAACTCCAGT,-1.08

# Target: GDF3
# Test: as above
# Details: shRNA
row,Sequence,sensor-assay potency score (higher = more potent)
1,TGAAGTGAACAGCACCTTGTGG,-0.321
2,TAACAGGAAGCTGAAAGCCAAA,-1.72
3,TTTACCCTAAGAACACTCCTTC,0.541
4,TTACGTAGCATAAGTCTCGGGA,0.238
5,TAGAATGACATTGTCATTATTG,-1.56
6,TTCTTGAAATTGGACTGCCTGG,-1.06
7,ATTGTCATTATTGTCCTGGTAG,0.032
8,TTTATTAAAAGATTTACCCTAA,0.196
9,TTCTTTGACCAGTATCTCCAGG,-0.0651
10,TAATGTCGTAGAATGACATTGT,0.288
11,TTTACGTAGCATAAGTCTCGGG,-0.227
12,ATCCTTAGCTACATCCAGCAGG,-0.935

# Target: GEMIN6
# Test: as above
# Details: shRNA
row,Sequence,sensor-assay potency score (higher = more potent)
1,TATACTCATTCTTCTCACTGGC,0.16
2,TTCTCTCTTCCAGATCCTCTGG,-0.645
3,TTCAATAAGATCCTGAACACGC,0.147
4,AATAAGATCCTGAACACGCGAC,-0.339
5,TTAGGCTGTTCTTTCTCTCTTC,-0.165
6,ATAATCTCATTAGAGCTGCTGC,-0.457
